We go through 37 compounds from PubChem BioAssay (Tox21).

Records with an inconclusive call do not appear. Entries that show only a call come without a potency. Calls of active or inactive are those of the source. Calls come from the whole dose curve.

Beta-2 adrenergic receptor (Homo sapiens), sequence (P07550 whole entry, looked up): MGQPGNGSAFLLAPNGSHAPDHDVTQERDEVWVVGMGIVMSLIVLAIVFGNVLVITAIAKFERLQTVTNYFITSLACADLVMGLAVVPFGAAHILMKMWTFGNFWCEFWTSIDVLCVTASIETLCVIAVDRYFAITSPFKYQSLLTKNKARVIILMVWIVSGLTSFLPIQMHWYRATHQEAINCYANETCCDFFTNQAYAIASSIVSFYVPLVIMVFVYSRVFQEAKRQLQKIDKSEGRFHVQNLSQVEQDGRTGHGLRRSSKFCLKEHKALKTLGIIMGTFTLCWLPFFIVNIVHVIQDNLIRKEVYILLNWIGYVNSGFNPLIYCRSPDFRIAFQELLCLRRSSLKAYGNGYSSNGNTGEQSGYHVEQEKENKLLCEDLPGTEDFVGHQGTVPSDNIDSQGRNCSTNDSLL

One test concerns the target Beta-2 adrenergic receptor (Homo sapiens) (UniProt P07550). As to the kind of experiment: Adrenergic beta2 receptor (ADRB2) small molecule antagonists, cell-based qHTS assay (AID 1963592). Note: nearly all actives have a fitted effect of over 50% in size. As to conditions: CHO-ADRB2 cells, isoproterenol-stimulated cAMP HTRF ratio, 0.5 h; series mostly up to 92.4 µM. The method, boiled down: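 Cells (CHO, stable ADRB2 overexpression) incubated 18-20hr at 37C; compounds added from DMSO; agonist mix (1nM isoproterenol, 100uM IBMX, 25uM Ro-20-1724) added; 0.5hr RT; d2-cAMP and anti-cAMP-cryptate added; 1hr RT; 665/615 nm read.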
For the compound `c1ccc2c(c1)CCCC2`, the Potency result is “inactive”.
For the compound `CC(=[OH+])/C=C(/C)[O-].CC(=[OH+])/C=C(\C)[O-].CC(=[OH+])/C=C(\C)[O-].[Al]`, the Potency result is “inactive”.
On the same count and under the same terms, for `CCCCCCI` the value was “inactive”; for `Oc1ccccc1Cl`, “inactive”.
`Oc1cc(Cl)ccc1Cl`: the Potency entry is “inactive”.
Still for that read-out and setting: the entry for `CC(C)(C)C(=O)Cl` is “inactive”; for `NNC(=S)NN` it is “inactive”; for `O=[N+]([O-])c1ccc([As](=O)(O)O)cc1` it is “inactive”.
`O=C(O)C(F)(F)C(F)(F)C(F)(F)C(F)(F)C(F)(F)C(F)(F)C(F)(F)C(F)(F)F`: the Potency entry was “inactive”.
For `C=CC1CC=CCC1` (stereo unspecified), the Potency entry was “inactive”.
With `ClC1C(Cl)C(Cl)C(Cl)C(Cl)C1Cl` (stereo unspecified), the Potency result was “inactive”.
For `Cc1cccc([N+](=O)[O-])c1`, the Potency entry was “inactive”.
Still for that read-out and setting: the entry for `NC(=O)CF` is “inactive”; for `O=C(O)C1C2CCC(O2)C1C(=O)O` (stereo unspecified) it is “inactive”; for `COC(=O)c1ccccc1C(=O)OC` it is “inactive”.
Same read-out and setting: for `Cc1ccccc1O` the value was “inactive”; for `CCC12COCN1COC2`, “inactive”; for `C[Si](Cn1cncn1)(c1ccc(F)cc1)c1ccc(F)cc1`, “inactive”.
On the same count and under the same terms, for `Cc1ccccc1CCl` the value was “inactive”; for `N#Cc1cc([N+](=O)[O-])ccc1N`, “inactive”; for `CCOC(=O)CC(SP(=S)(OC)OC)C(=O)OCC` (stereo unspecified), “inactive”.
Take `COc1ccc2c(c1OC)C(=O)O[C@@H]2[C@H]1c2cc3c(cc2CCN1C)OCO3`: the Potency result was “inactive”.
On the same count and under the same terms, for `CC(C)(c1ccc(OCC2CO2)cc1)c1ccc(OCC2CO2)cc1` (stereo unspecified) the value was “inactive”; for `C=CCCl`, “inactive”.
Take `C/C(=N\NC(=O)Nc1cc(F)cc(F)c1)c1ncccc1C(=O)O`: the Potency result is “inactive”.
As to `C=CCOC(N)=O`, the Potency result is “inactive”.
On the same count and under the same terms, the entry for `COC(=O)NC(=S)Nc1ccccc1NC(=S)NC(=O)OC` is “inactive”; for `Cc1ccc2c(c1N)C(=O)c1ccccc1C2=O` it is “inactive”; for `COP(=O)(OC)C(O)C(Cl)(Cl)Cl` (stereo unspecified) it is “inactive”.
Same read-out and setting: for `CN(C)N` the value was “inactive”.
On the same count and under the same terms, for `O=C(O)C(Br)Br` the value was “inactive”; for `c1ccc(P(c2ccccc2)c2ccccc2)cc1`, “inactive”.
Take `CN(C)CCC#N`: the Potency result was “inactive”.
On the same count and under the same terms, the entry for `c1ccc2c(c1)sc1ccccc12` is “inactive”; for `CCBr` it is “inactive”.

Another test shares this target. As to the kind of experiment: Adrenergic beta2 receptor (ADRB2) small molecule agonists, cell-based qHTS assay (AID 1963593).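 Note: CHO cells stably overexpressing human ADRB2.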 The settings on record: CHO-ADRB2 cells, cAMP HTRF, 30 min; series mostly up to 92.4 µM. The method, boiled down:
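CHO cells stably over-expressing ADRB2 were plated overnight at 37C, then dosed with compounds plus a stimulation mix containing 100uM IBMX and 25uM Ro-20-1724 for 0.5hr at room temperature. cAMP was measured by HTRF competition, 1hr.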
(In general: Quantitative high-throughput screening tests each substance at several concentrations.)
For the compound `O=C(Nc1ccc(Br)cc1)c1cc(Br)cc(Br)c1O`, the Potency result was “inactive”.
On the same count and under the same terms, the entry for `c1ccc2c(c1)CCCC2` is “inactive”.
On the same count and under the same terms, the entry for `Oc1ccccc1Cl` is “inactive”.
Same read-out and setting: for `Oc1cc(Cl)ccc1Cl` the value was “inactive”; for `NNC(=S)NN`, “inactive”.
As for `O=[N+]([O-])c1ccc([As](=O)(O)O)cc1`, the Potency result is “inactive”.
On the same count and under the same terms, for `O=C(O)C(F)(F)C(F)(F)C(F)(F)C(F)(F)C(F)(F)C(F)(F)C(F)(F)C(F)(F)F` the value was “inactive”; for `C=CC1CC=CCC1` (stereo unspecified), “inactive”; for `ClC1C(Cl)C(Cl)C(Cl)C(Cl)C1Cl` (stereo unspecified), “inactive”.
On the same count and under the same terms, the entry for `Cc1cccc([N+](=O)[O-])c1` is “inactive”.
The same measure, in the same setting: for `O=C(O)C1C2CCC(O2)C1C(=O)O` (stereo unspecified) the value was “inactive”; for `Cc1ccccc1O`, “inactive”; for `N#Cc1cc([N+](=O)[O-])ccc1N`, “inactive”.
As to `CCOC(=O)CC(SP(=S)(OC)OC)C(=O)OCC` (stereo unspecified), the Potency entry was “inactive”.
Same read-out and setting: for `NCC(O)c1ccc(O)cc1` (stereo unspecified) the value was “inactive”; for `C/C(=N\NC(=O)Nc1cc(F)cc(F)c1)c1ncccc1C(=O)O`, “inactive”.
For `C=CCOC(N)=O`, the Potency entry was “inactive”.
Still for that read-out and setting: the entry for `Cc1ccc2c(c1N)C(=O)c1ccccc1C2=O` is “inactive”; for `O=C(O)C(Br)Br` it is “inactive”.
Consider `c1ccc(P(c2ccccc2)c2ccccc2)cc1`, for which the Potency entry was “inactive”.
For `c1ccc2c(c1)sc1ccccc12`, the Potency entry was “inactive”.
